Measured values taken from PubChem BioAssay AID1159580 (chemical genetic matrix, 2015).
Values joined by “and” are separate entries in the source; they are usually repeats but may differ in a detail not shown here. Identical values can stand only once. Hit rate of the full screen: of about 5,500 compounds, about 2,000 (36%) were called active. Not shown: some 18% with an inconclusive outcome. Rule as the data show it: active = normalized growth mostly below about 0.91 (no sharp cut-off); inconclusive = no clear call, values can overlap the other calls; inactive = mostly above about 0.92. The list shows a part of the results.

Test: chemical genetic growth profiling, strain panel (AID 1159580);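 also: tested at 20 µM; growth read once vehicle control cultures reached saturation at 30 °C; 1 = growth at the plate median or of vehicle wells; lower values mean less growth of the strain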
Settings: S. cerevisiae deletion strains, growth OD

Measured: normalized growth

COC(=O)[C@H]1[C@H]2C[C@@H]3c4[nH]c5cc(OC)ccc5c4CCN3C[C@H]2C[C@@H](OC(=O)c2cc(OC)c(OC)c(OC)c2)[C@@H]1OC
inactive: locus YAL013W, strain DEP1, hits give low values 0.994 | locus YAL021C, strain ccr4, hits give low values 0.965 | locus YAL026C, strain drs2, hits give low values 0.974 | locus YAL030W, strain snc1, hits give low values 0.981 | locus YBL061C, strain skt5, hits give low values 1 | locus YBR009C, strain hhf1, hits give low values 1.01 | locus YBR021W, strain FUR4, hits give low values 0.981 | locus YBR023C, strain chs3, hits give low values 0.979 | locus YBR171W, strain sec66, hits give low values 1 | locus YBR229C, strain ROT2, hits give low values 0.991 | locus YBR231C, strain swc5, hits give low values 0.987 | locus YBR279W, strain paf1, hits give low values 0.965 | locus YCL011C, strain gbp2, hits give low values 0.97 | locus YCL016C, strain dcc1, hits give low values 0.94 | locus YCL029C, strain bik1, hits give low values 1.03 | locus YCL069W, strain vba3, hits give low values 1.01 | locus YCR088W, strain abp1, hits give low values 0.999 | locus YDL005C, strain med2, hits give low values 0.98 | locus YDL035C, strain GPR1, hits give low values 0.979 | locus YDL040C, strain nat1, hits give low values 0.992 | locus YDL074C, strain BRE1, hits give low values 0.952 | locus YDL101C, strain DUN1, hits give low values 1.01 | locus YDL134C, strain PPH21, hits give low values 1 | locus YDL185W, strain tfp1, hits give low values 1.02 | locus YDL192W, strain arf1, hits give low values 1.03 | locus YDR001C, strain nth1, hits give low values 0.984 | locus YDR069C, strain doa4, hits give low values 0.963 | locus YDR101C, strain arx1, hits give low values 1 | locus YDR137W, strain rgp1, hits give low values 1.04 | locus YDR150W, strain NUM1, hits give low values 1 | locus YDR159W, strain sac3, hits give low values 0.968 | locus YDR162C, strain NBP2, hits give low values 0.991 | locus YDR195W, strain ref2 0.972 | locus YDR297W, strain sur2, hits give low values 0.984 | locus YDR318W, strain mcm21, hits give low values 1.01 | locus YDR334W, strain swr1, hits give low values 0.972 | locus YDR335W, strain msn5, hits give low values 0.993 | locus YDR388W, hits give low values 1.01 | locus YDR392W, strain spt3, hits give low values 0.784 | locus YDR502C, strain sam2, hits give low values 0.996 | locus YEL003W, strain gim4, hits give low values 0.977 | locus YEL037C, strain rad23, hits give low values 1 | locus YEL061C, strain CIN8 (second series), hits give low values 0.987 | locus YEL061C, strain CIN8, hits give low values 0.999 | locus YER015W, strain faa2, hits give low values 0.97 | locus YER016W, strain bim1, hits give low values 1 | locus YER110C, hits give low values 1.02 | locus YER111C, strain swi4, hits give low values 0.996 | locus YER155C, strain BEM2 (second series), hits give low values 0.931 | locus YER155C, strain BEM2, hits give low values 1.02 | locus YER167W, strain BCK2, hits give low values 0.987 | locus YFR010W, strain ubp6, hits give low values 1.01 | locus YGL078C, strain dbp3, hits give low values 1 | locus YGL086W, strain mad1, hits give low values 0.998 | locus YGL167C, strain pmr1, hits give low values 0.991 | locus YGL173C, strain kem1, hits give low values 0.983 | locus YGL227W, strain vid30, hits give low values 0.979 | locus YGL240W, strain doc1, hits give low values 0.957 | locus YGL248W, strain PDE1, hits give low values 1 | locus YGL253W, strain hxk2, hits give low values 1.01 | locus YGR078C, strain PAC10, hits give low values 0.975 | locus YGR135W, strain pre9, hits give low values 1.03 | locus YGR229C, strain SMI1, hits give low values 0.964 | locus YGR252W, strain gcn5, hits give low values 0.929 | locus YHR013C, strain ard1, hits give low values 0.92 | locus YHR027C, strain rpn1, hits give low values 0.953 | locus YHR030C, strain SLT2, hits give low values 1 and 0.982 | locus YHR079C, strain IRE1 (second series), hits give low values 1.01 | locus YHR079C, strain IRE1, hits give low values 0.978 | locus YHR094C, strain hxt1, hits give low values 1.02 | locus YHR129C, strain ARP1, hits give low values 1.01 | locus YHR142W, strain chs7, hits give low values 0.986 | locus YHR200W, strain rpn10, hits give low values 0.998 | locus YIL066C, strain RNR3, hits give low values 0.986 | locus YIL073C, strain SPO22, hits give low values 1.06 | locus YIL125W, strain kgd1, hits give low values 1 | locus YIR030C, strain dcg1, hits give low values 1.01 | locus YJL092W, strain hpr5, hits give low values 0.976 | locus YJL095W, strain BCK1 (second series), hits give low values 0.965 | locus YJL095W, strain BCK1, hits give low values 0.996 and 0.977 | locus YJL115W, strain asf1, hits give low values 0.966 | locus YJL129C, strain trk1, hits give low values 0.971 | locus YJL134W, strain LCB3, hits give low values 0.999 | locus YJL154C, strain vps35, hits give low values 0.986 | locus YJL164C, strain tpk1, hits give low values 0.988 | locus YJL166W, strain qcr8, hits give low values 0.981 | locus YJL168C, strain set2, hits give low values 1.01 | locus YJL187C, strain SWE1 (second series), hits give low values 0.999 | locus YJR043C, strain POL32, hits give low values 0.967 | locus YJR066W, strain TOR1, hits give low values 0.949 | locus YJR075W, strain HOC1, hits give low values 0.983
